In the library only some 3.3% were active in any assay of this set; here they are far more common.
Mcl1-Bid inh = Mcl-1/Bid interaction inhibition; AID 1021; inhibition, % at 21.7 µM; TR-FRET Mcl-1/Bid-Dy647 peptide binding, 1536-well; 0.97% of 220,000 active; Q07820;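 active = compounds that cut the binding signal by more than half at the single screening dose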;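 also: His-tagged Mcl-1 with europium anti-His antibody binding Bid BH3 peptide; 0% = Mcl-1 plus peptide wells and 100% = peptide-only wells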
Target sequence (Q07820 whole entry, looked up): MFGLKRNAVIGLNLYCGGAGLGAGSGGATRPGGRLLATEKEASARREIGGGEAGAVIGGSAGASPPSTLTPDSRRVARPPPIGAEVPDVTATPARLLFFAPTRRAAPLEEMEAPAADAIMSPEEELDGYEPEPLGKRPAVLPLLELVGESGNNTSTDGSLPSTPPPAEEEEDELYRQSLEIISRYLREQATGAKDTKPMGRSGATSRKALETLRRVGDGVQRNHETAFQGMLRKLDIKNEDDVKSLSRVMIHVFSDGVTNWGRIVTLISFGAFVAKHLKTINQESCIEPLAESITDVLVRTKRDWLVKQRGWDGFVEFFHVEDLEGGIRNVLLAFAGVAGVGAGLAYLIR
NCF1 inh = blocks human p47phox regulatory protein of NADPH oxidases | P14598 | p47phox/p22phox peptide binding, fluorescence polarization, 2 h | inhibition, % at 24.7 µM | 0.53% of 220,000 active | AID 1274;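 also: 0% = p47phox with labelled peptide and 100% = labelled peptide alone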
Mcl1 Noxa PPI = Mcl-1/Noxa interaction inhibition. Q07820. AID 1022. inhibition, % at 21.7 µM. 1.5% of 220,000 active. TR-FRET Mcl-1/Noxa peptide binding, 2 h;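 active = compounds that cut the protein-peptide binding signal by more than 50% relative to plate controls in a single-dose test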;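 also: His-tagged Mcl-1 with rhodamine Noxa BH3 peptide and terbium anti-His antibody; 0% = Mcl-1 plus Noxa peptide wells and 100% = peptide-only wells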
14-3-3 Bad PPI = disrupts binding of bovine 14-3-3 zeta to phospho-Bad peptide | P63103 | 0.71% of 220,000 active | TR-FRET 14-3-3zeta/Dy647-pBad peptide displacement, 1 h | inhibition, % at 21.7 µM | AID 781;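 active = inhibition above about 70%, limit read from the data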;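 also: 0% = full 14-3-3 plus peptide FRET controls and 100% = background without 14-3-3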
Target sequence (P63103 whole entry, looked up): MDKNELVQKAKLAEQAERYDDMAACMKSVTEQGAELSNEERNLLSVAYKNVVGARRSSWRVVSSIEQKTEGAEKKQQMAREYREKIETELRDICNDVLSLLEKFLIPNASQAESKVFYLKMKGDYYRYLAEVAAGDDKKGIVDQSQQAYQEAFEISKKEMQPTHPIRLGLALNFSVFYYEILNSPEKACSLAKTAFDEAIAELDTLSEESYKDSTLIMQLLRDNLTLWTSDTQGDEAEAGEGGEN
eIF4E-4G inh = blocks eIF4E binding to eIF4G | TR-FRET eIF4E-eIF4GI(517-606) binding, 2 h | inhibition, % at 21.7 µM | 0.37% of 220,000 active | AID 782;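 also: 0% = full FRET control wells and 100% = background wells lacking eIF4GI fragment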
Bim-Mcl-1 = disrupts Bim peptide binding to human Mcl-1. Bead-based flow cytometry, Bim peptide-Mcl-1 binding. inhibition, % at 10 µM. 0.1% of 190,000 active; in the data active = inhibition above about 40%;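 also: 0% = no compound tracer wells and 100% = peptide blocker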
* marks the source's active call; other numbers are inactive results; x = no result shown; [ ] = dose if it differs, or a comment.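 The calls were made as follows, unless noted: active = inhibition above about 30% (limit read from the data); inactive = the rest.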

SMILES	Mcl1-Bid inh	NCF1 inh	Mcl1 Noxa PPI	14-3-3 Bad PPI	eIF4E-4G inh	Bim-Mcl-1
Clc1cccc(Nc2nc(-c3cccnc3)cs2)c1	-40	-21	30	-2	0	0
O=C(O)c1ccc(-n2c(-c3cc(-c4ccco4)[nH]n3)n[nH]c2=S)cc1	-78	-29	46	15	14	-2
CC(CSc1nnnn1-c1ccccc1)Cn1c(N2CCN(C)CC2)nc2c1c(=O)[nH]c(=O)n2C (centres undefined)	-38	2	52*	2	-1	5
CC(=O)Nc1cc(NC(C)=O)cc(-c2nc3ccccc3[nH]2)c1	1	25	17	-10	0	-1
Cc1noc2ncnc(SCc3ccc(C(F)(F)F)cc3)c12	69*	-4	11	3	-3	x
CCOC(=O)CCCNC(=O)CSc1nc2ccc(OCC)cc2[nH]1	-27	-7	5	-13	0	1
c1ccc(-c2ccc(-c3nccc4ccccc34)[nH]2)cc1	-8	-72	15	2	1	x
CC(C)(C)C(=O)OC/C(N)=N/OC(=O)c1ccc(Cl)cc1	-22	-11	-17	91*	0	x
O=c1[nH]ncc(N2CCN(C(c3ccccc3)c3ccccc3)CC2)c1Cl	-4	-8	-2	-2	8	-4
CCN1CCN(Cc2ccc(NC(=O)c3cc(NC(=O)c4cc5cccc(OC)c5o4)cc(OC)c3)cc2C(F)(F)F)CC1	-7	57*	25	36	19	x
O=c1c(Cl)c(N/N=C/c2ccc(Cl)cc2)cnn1-c1ccccc1	18	5	74*	47	17	-1
COc1ccc(C2N(c3ccc4c(c3)OCCO4)C(=O)C2(F)F)cc1OC (centres undefined)	-14	-1	-22	-7	-10	x
O=C(NC1=C(NC2CCS(=O)(=O)C2)C(=O)c2ccccc2C1=O)c1ccccc1 (centres undefined)	-50	10	70*	-8	8	9
CCOC(=O)N1CCC(NC(=O)c2ccc3c(c2)sc2nc(-c4cccc(OC)c4)cn23)CC1	-87	13	-2	75*	2	-14
CN(c1ccc(OCC(=O)N2CCN(c3ccc(F)cc3)CC2)cc1)S(=O)(=O)c1cccs1	-27	-39	-6	26	0	-3
O=C(Cc1ccc(Cl)cc1)NNC(=O)Nc1cccc2ccccc12	-38	60*	-9	2	3	0
CCN(CC)c1ccc(N=Cc2c(C)[nH]c3ccccc23)cc1	-102	-6	61*	-6	32*[fluorescence artefact?]	-4
Cc1ccc(C)c(NS(=O)(=O)c2ccc3[nH]c(=O)oc3c2)c1	-57	-25	59*	14	3	0
CCOC(=O)c1sc2ncn(/N=C/c3ccc(O)c(OC)c3)c(=O)c2c1C	15	-2	53*	13	9	0
CCCNS(=O)(=O)c1ccc(NC(=O)c2ccccn2)cc1	-10	-7	10	-6	2	25
O=c1c2c([N+](=O)[O-])cc([N+](=O)[O-])cc2sn1-c1ccc(Br)cc1	31	74*	91*	51	33*[fluorescence artefact?]	-16
O=C(Nc1nc2ccccc2s1)c1cc2c(s1)-c1ccccc1OC2	57*	-1	14	27	-8	0
CN(C)CCCN(C(=O)c1ccc2c(c1)CCCC2)c1nc2c(F)cccc2s1	-10	8	56*	-9	7	-5
Cc1ccc(S(=O)(=O)n2nc(C)cc2C)cc1	0	43*	14	-7	-1	-4
CS(=O)(=O)N1CCCC(C(=O)NCCc2ccc(Cl)cc2)C1 (centres undefined)	-32	-1	18	-3	3	-4
SMILES	Mcl1-Bid inh	NCF1 inh	Mcl1 Noxa PPI	14-3-3 Bad PPI	eIF4E-4G inh	Bim-Mcl-1
COc1ccc(-c2nc(-c3cccc([N+](=O)[O-])c3O)cc(=O)o2)cc1OC	43	-12	40	6	7	-5
Cc1cc(C)cc(Oc2coc3cc(OC(=O)c4cccnc4)ccc3c2=O)c1	19	-110	-19	11	3	-5
CCCc1ccc(OCC(=O)NNC(=O)c2cccnc2)cc1	-18	-7	9	-22	-5	-1
CCCCCOc1ccc(NS(C)(=O)=O)cc1	-12	-7	-7	-5	-1	1
COc1ccc(NC(C)C(=O)Nc2ccc(C#N)cc2)cc1Cl (centres undefined)	89*	2	92*	-1	31*	0
O=C(O)C(Cc1ccccc1)N1C(=O)/C(=C/c2cccc3ccccc23)SC1=S (centres undefined)	91*	-39	78*	-3	11	4
COc1cc(CNC2CCCC2)cc(Cl)c1OCc1ccccc1F	-9	-18	2	-8	10	1
CCOC(=O)NCc1ccc(S(=O)(=O)Nc2ccccc2C)cc1	-14	5	2	-3	2	1
CC1CCN(CCCn2c(=S)[nH]c3c(sc4ccccc43)c2=O)CC1	-80	-7	59*	-11	2	-3
O=C(NCc1ccco1)c1cccc(Nc2nc3ccc(Br)cc3[nH]2)c1	0	-2	24	-7	-11	-6
COC(=O)C1=C(C)C(c2ccc(OC)cc2OC)NC(=O)N1 (centres undefined)	65*	4	4	-4	-7	3
O=C1NC(=S)N/C1=C/c1ccc(-c2c(Br)cc([N+](=O)[O-])cc2Br)o1	98*	-27	86*	95*[fluorescence artefact?]	-12	-2
COc1cccc(CNC(=O)CSCc2cnn(-c3ccccc3)c2-n2cccc2)c1OC	72*	-3	0	20	2	-1
O=Nc1ccc(NOC(=O)c2ccccc2Br)cc1	-27	3	-1	-15	-3	-1
CC(=O)NN1C(=O)/C(=C\c2ccc(O)cc2)SC1=S	-66	-158	-16	-13	2	0
COCC(=O)NC1(c2nnnn2CCOC(=O)Nc2ccc(Cl)cc2)CCCCC1	5	-12	17	17	-2	0
O=C(CSc1ccsc1[N+](=O)[O-])N1CCCCCC1	-18	3	19	-16	1	-2
Cc1ccc(-n2sc3ccccc3c2=O)cc1S(=O)(=O)N1CCCCC1	-12	85*	54*	50	32*	-1
COc1ccc(-c2cnnc(N/N=C/c3ccc(O)cc3)n2)cc1	25	-62	88*	36	10	0
Cc1ccc2nc(C)cc(C(=O)Nc3nccs3)c2c1	-26	-4	24	-9	-1	0

Screening results deposited in PubChem by several laboratories.
